Data on 38 sequences can be found in article PMC11006913.

Sequence of CRX (O43186 26-111 R41L): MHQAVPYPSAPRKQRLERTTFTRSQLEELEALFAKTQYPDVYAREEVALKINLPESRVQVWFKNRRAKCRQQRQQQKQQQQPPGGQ

One experiment concerns the target PITX2 (Homo sapiens, UniProt Q99697 72-157). In words: PBM; 200 nM protein, PBS. The conditions noted are these: dsDNA, one strand shown.
Take GATAAGCC: the binding signal is 12.3 upbm affinity estimate (log intensity, higher = more binding, comparable within an allelic series).
On the same count and under the same terms, as for CTAAGCCC, the figure is 12.3 upbm affinity estimate (log intensity, higher = more binding, comparable within an allelic series); as for ATACCTTA, 9.97 upbm affinity estimate (log intensity, higher = more binding, comparable within an allelic series); as for AAGCTAGG, 9.89 upbm affinity estimate (log intensity, higher = more binding, comparable within an allelic series).
Same read-out and setting: to TGGCTTAA belongs 12.3 upbm affinity estimate (log intensity, higher = more binding, comparable within an allelic series).
CCAAATCG: the binding signal was 9.39 upbm affinity estimate (log intensity, higher = more binding, comparable within an allelic series).
Still for that read-out and setting: to ATAAATCC belongs 12.3 upbm affinity estimate (log intensity, higher = more binding, comparable within an allelic series); to AGGAGGCC, 8.05 upbm affinity estimate (log intensity, higher = more binding, comparable within an allelic series); to AGGATTTA, 12.4 upbm affinity estimate (log intensity, higher = more binding, comparable within an allelic series).
On to ACTTAATC, for which the binding signal is 12.3 upbm affinity estimate (log intensity, higher = more binding, comparable within an allelic series).
The same measure, in the same setting: as for GGTTTATA, the figure is 10.5 upbm affinity estimate (log intensity, higher = more binding, comparable within an allelic series).
The same measure, in the same setting: to CGGATTTA belongs 12.3 upbm affinity estimate (log intensity, higher = more binding, comparable within an allelic series); to CGAGATTA, 12.3 upbm affinity estimate (log intensity, higher = more binding, comparable within an allelic series).
For the sequence ACGGTGCC, the binding signal is 7.94 upbm affinity estimate (log intensity, higher = more binding, comparable within an allelic series).
Same read-out and setting: as for ACGATGCC, the figure is 7.9 upbm affinity estimate (log intensity, higher = more binding, comparable within an allelic series); as for CAGTTCCG, 8.03 upbm affinity estimate (log intensity, higher = more binding, comparable within an allelic series).
Still for that read-out and setting: to ACGTCTCC belongs 7.95 upbm affinity estimate (log intensity, higher = more binding, comparable within an allelic series); to GGAATAAA, 9.51 upbm affinity estimate (log intensity, higher = more binding, comparable within an allelic series).
Take CTATCGCC: the binding signal is 8.13 upbm affinity estimate (log intensity, higher = more binding, comparable within an allelic series).
Regarding CATCGACC, the binding signal was 8.07 upbm affinity estimate (log intensity, higher = more binding, comparable within an allelic series).

The target in a further experiment is HOXD13 (Homo sapiens, UniProt P35453 263-343). In words: PBM; 200 nM protein, PBS. To be noted: dsDNA, one strand shown.
Sequence of HOXD13 (P35453 263-343): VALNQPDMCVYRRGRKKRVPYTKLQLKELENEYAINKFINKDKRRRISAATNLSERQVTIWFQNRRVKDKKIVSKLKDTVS
On to ATCATTCA, for which the binding signal was 10.6 upbm affinity estimate (log intensity, higher = more binding, comparable within an allelic series).
The same measure, in the same setting: to GTTAAAGA belongs 10.8 upbm affinity estimate (log intensity, higher = more binding, comparable within an allelic series); to ATCAATAC, 10.5 upbm affinity estimate (log intensity, higher = more binding, comparable within an allelic series); to TATATGCA, 10.8 upbm affinity estimate (log intensity, higher = more binding, comparable within an allelic series).
The same measure, in the same setting: as for AGAGTTAA, the figure is 10.7 upbm affinity estimate (log intensity, higher = more binding, comparable within an allelic series).
Turning to AAGTTGTA, the binding signal is 10.7 upbm affinity estimate (log intensity, higher = more binding, comparable within an allelic series).
As to TATTGCGA, the binding signal was 10.6 upbm affinity estimate (log intensity, higher = more binding, comparable within an allelic series).
Still for that read-out and setting: as for TATATCAA, the figure is 10.8 upbm affinity estimate (log intensity, higher = more binding, comparable within an allelic series); as for AGACTATA, 10.7 upbm affinity estimate (log intensity, higher = more binding, comparable within an allelic series).
Regarding GACGTTTA, the binding signal was 10.7 upbm affinity estimate (log intensity, higher = more binding, comparable within an allelic series).
The same measure, in the same setting: as for TAACTAAA, the figure is 10.7 upbm affinity estimate (log intensity, higher = more binding, comparable within an allelic series); as for TATTTAGA, 10.6 upbm affinity estimate (log intensity, higher = more binding, comparable within an allelic series).
Still for that read-out and setting: as for ACACAATA, the figure is 10.6 upbm affinity estimate (log intensity, higher = more binding, comparable within an allelic series); as for AATAATGC, 10.8 upbm affinity estimate (log intensity, higher = more binding, comparable within an allelic series); as for AATGAGTA, 10.8 upbm affinity estimate (log intensity, higher = more binding, comparable within an allelic series).
Still for that read-out and setting: to CGATTTAA belongs 10.9 upbm affinity estimate (log intensity, higher = more binding, comparable within an allelic series).
Turning to ACGATATA, the binding signal is 10.9 upbm affinity estimate (log intensity, higher = more binding, comparable within an allelic series).

The target in the next experiment is PROP1 (Homo sapiens, UniProt O75360 56-141). In words: PBM; 200 nM protein, PBS. The conditions noted are these: dsDNA, one strand shown.
Sequence of PROP1 (O75360 56-141): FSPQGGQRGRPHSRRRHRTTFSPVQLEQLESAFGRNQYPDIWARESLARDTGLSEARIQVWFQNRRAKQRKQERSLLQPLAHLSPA
Consider AGGAGGCC, for which the binding signal is 6.87 upbm affinity estimate (log intensity, higher = more binding, comparable within an allelic series).
Still for that read-out and setting: to GGTTTATA belongs 7.99 upbm affinity estimate (log intensity, higher = more binding, comparable within an allelic series).
The same measure, in the same setting: to AATTAGGT belongs 11 upbm affinity estimate (log intensity, higher = more binding, comparable within an allelic series).

The target of the next experiment is NKX3-2 (Homo sapiens, UniProt P78367 192-278, P234S). In words: PBM; 200 nM protein, PBS. The conditions noted are these: dsDNA, one strand shown.
Sequence of NKX3-2 (Homo sapiens, UniProt P78367 192-278, P234S) (P78367 192-278 P234S): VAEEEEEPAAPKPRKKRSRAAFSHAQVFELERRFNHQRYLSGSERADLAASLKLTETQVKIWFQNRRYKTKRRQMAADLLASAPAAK
As for AAGCTAGG, the binding signal is 10.4 upbm affinity estimate (log intensity, higher = more binding, comparable within an allelic series).
Still for that read-out and setting: to ACGGTGCC belongs 10.5 upbm affinity estimate (log intensity, higher = more binding, comparable within an allelic series); to CATCGACC, 10.6 upbm affinity estimate (log intensity, higher = more binding, comparable within an allelic series).

A further experiment concerns the target CRX (Homo sapiens, UniProt O43186 26-111, R41L). In words: PBM; 200 nM protein, PBS. To be noted: dsDNA, one strand shown.
On to GATAAGCC, for which the binding signal was 12.4 upbm affinity estimate (log intensity, higher = more binding, comparable within an allelic series).
Same read-out and setting: to CTAAGCCC belongs 11.5 upbm affinity estimate (log intensity, higher = more binding, comparable within an allelic series); to TGGCTTAA, 11.5 upbm affinity estimate (log intensity, higher = more binding, comparable within an allelic series); to ACTTAATC, 12.4 upbm affinity estimate (log intensity, higher = more binding, comparable within an allelic series).
On to CGGATTTA, for which the binding signal is 12.3 upbm affinity estimate (log intensity, higher = more binding, comparable within an allelic series).
The same measure, in the same setting: to CGAGATTA belongs 12.4 upbm affinity estimate (log intensity, higher = more binding, comparable within an allelic series).

The target of a further experiment is NKX3-2 (Homo sapiens, UniProt P78367 192-278). In words: PBM; 200 nM protein, PBS. To be noted: dsDNA, one strand shown.
Sequence of NKX3-2 (Homo sapiens, UniProt P78367 192-278) (P78367 192-278): as the sequence (P78367 192-278 P234S) above, with S43P counted along it
Consider AAGCTAGG, for which the binding signal was 10.4 upbm affinity estimate (log intensity, higher = more binding, comparable within an allelic series).
Still for that read-out and setting: to ACGGTGCC belongs 10.5 upbm affinity estimate (log intensity, higher = more binding, comparable within an allelic series).
Still for that read-out and setting: as for CATCGACC, the figure is 10.6 upbm affinity estimate (log intensity, higher = more binding, comparable within an allelic series).
